This is a sample that favours compounds with a hit; in the whole collection about 6.8% have one here.
Autofluor 339: intrinsic fluorescence of library compounds, ex339/em460 – biochemical, MLSMR library, data from DPM-DC assay, artefact control, profiling panel | compound autofluorescence, ex339/em460 nm, NADH buffer; stronger effect = higher value; 1 = no-compound wells, NADH background | fluorescence fold increase at 10 µM | hit rate 5.5% among 65,000;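 active = at 10 µM, mean starting fluorescence two-fold or more over control wells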;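 also: signal is the first read of a kinetic run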
NADH enzymes: inhibitors of PK/LDH coupling enzymes, profiling panel, artefact control, biochemical, MLSMR library; coupled PK/LDH NADH assays, four targets; IC50, µM (series often up to 10 µM); hit rate 0.02% among 65,000; AID 774, 2007;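 active = single-dose screening hits from any of four coupled enzyme assays that gave an IC50 when retested across doses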;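 also: the DPM-DC format reads NADH fluorescence rather than 340 nm absorbance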
A340 absorber: compound light absorbance at 340 nm, profiling panel, artefact control, biochemical, MLSMR library, data from PS, PMK, MK assays; compound absorbance at 340 nm, fold over control; fold change at 10 µM; 65,000 tested, under 10 active; AID 708, 2007;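 active = at 10 µM dose, initial 340 nm absorbance at least 2 fold that of control wells; inactive = change under 2 fold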;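 also: initial absorbance extrapolated from kinetic A340 decline of NADH oxidation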
DPM-DC inhibit: S. pneumoniae DPM-DC inhibitors, primary screen, biochemical, PK/LDH-coupled NADH fluorescence; hit rate 0.49% among 65,000; diphosphomevalonate decarboxylase (Streptococcus pneumoniae D39); purified DPM-DC; calls only at 10 µM;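 active = the 320 compounds with the highest percent inhibition in the single-dose primary screen, excluding strongly autofluorescent ones, cut at about 32% in these data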;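 also: kinetic rate of NADH fluorescence loss reporting ADP formed by the decarboxylase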
Spn PMK inh: S. pneumoniae PMK inhibitors, primary screen, biochemical, mevalonate pathway, pilot trial included. phosphomevalonate kinase (Streptococcus pneumoniae D39). purified PMK, PK/LDH-coupled NADH absorbance 340 nm. inhibition, % at 10 µM. hit rate 0.49% among 65,000. AID 539, 2006;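 active = top-ranked compounds by inhibition in the single 10 µM screen, taking a fixed number of the strongest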
Spn MK inh: S. pneumoniae MK inhibitors, primary screen, biochemical, PK/LDH-coupled NADH absorbance; purified MK, PK/LDH-coupled NADH absorbance 340 nm; mevalonate kinase [Streptococcus pneumoniae D39]; AID 555, 2006; inhibition, % at 10 µM; hit rate 0.48% among 65,000;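 active = ranked among the strongest by inhibition in the single 10 µM screen, a fixed top-ranked set picked for dose follow-up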
Large screens that a line does not name were inactive.

COc1ccc(CNC(=O)c2ccc(NC(=O)C3CCCO3)cc2)cc1 (stereo not given)	none
CCOC(=O)c1nc(N2CCN(C(=O)OCC)CC2)c2c3c(sc2n1)CCCC3	Autofluor 339 3.69 (not shown: DPM-DC inhibit)
C=CCn1cnc2c(c1=O)c1nc3ccccc3nc1n2-c1ccccc1	Autofluor 339 2.4
Cc1nn2cc(-c3ccc(-c4ccccc4)cc3)nc2s1	Autofluor 339 2.24
N#Cc1nc(-c2ccco2)oc1N1CCN(Cc2ccccc2)CC1	none
COC(=O)c1[nH]c2ccc(F)cc2c1NC(=O)CCN1CCN(Cc2ccc3c(c2)OCO3)CC1	Autofluor 339 2
Nc1cccc(-c2nc3ccc(N)cc3s2)c1	Autofluor 339 3.87 (not shown: DPM-DC inhibit)
COc1ccc(C(=O)NCc2nnc(SCC(=O)N3CCCCC3)o2)cc1OC	none
O=c1cc(-c2c(F)c(F)c(F)c(F)c2F)oc2c(F)c(F)c(F)c(F)c12	none
COCc1cc(=O)n2c([nH]c3ccccc32)c1C#N	Autofluor 339 4.8 (not shown: DPM-DC inhibit)
CC(=O)c1cccc(S(=O)(=O)N2CCN(c3nc4cc(C)cc(C)c4cc3C#N)CC2)c1	Autofluor 339 2.2
CCN(CC)C(=O)C(C)OC(=O)c1ccc(O)cc1 (stereo not given)	none
COCCCNc1nc2ccccc2nc1NS(=O)(=O)c1cccs1	none
CC12CCC(=O)N1c1c(sc3nc(N4CCOCC4)c4c(c13)CCCC4)C(=O)N2 (stereo not given)	Autofluor 339 2.4 (not shown: DPM-DC inhibit)
CCCCNC(=O)c1cc2c(=O)n3cccc(C)c3nc2n1C	Autofluor 339 2.1 (not shown: DPM-DC inhibit)
Cc1[nH]nc2c1C(c1cccc(O)c1)C1=C(CC(C)(C)CC1=O)N2 (stereo not given)	Autofluor 339 4.99 (not shown: DPM-DC inhibit)
COCCn1cc(C(=O)N2CCC(C)CC2)c2c3ccccc3n(C)c2c1=O	Autofluor 339 4.76 (not shown: DPM-DC inhibit)
O=C(CSc1nc2ccccc2o1)NCc1n[nH]c(=O)c2ccccc12	none
CCc1c(-c2ccccc2)nc2nc(C)c(C)nn12	Autofluor 339 2.1 (not shown: DPM-DC inhibit)
CCOC(=O)c1c(SC)nc(SC)c2c1CCC2	none
CNC(=O)Cn1ncc2c(C)n(Cc3ccc(C)cc3)c(C)c2c1=O	Spn PMK inh 34
COC(=O)c1cc(Br)ccc1OC(=O)c1cccnc1	none
CC(=O)N1CCc2cc(C(=O)CN3CCCCC3)ccc21	none
Cc1ccc2[nH]c3c(N4CCCCCC4)ncnc3c2c1	none
Cc1cccn2c(=O)c(C=NCc3ccccc3)c(NCCO)nc12	Autofluor 339 3.62
CCOc1nc(-c2ccccc2)ccc1-c1noc(-c2cccnc2)n1	none (not shown: DPM-DC inhibit)
CCCc1nnc(NC(=O)CSc2ncn[nH]2)s1	none
COCCn1c(=O)c2c3c(sc2n(CC(N)=O)c1=O)CCCC3	none
O=C1CCC(C(=O)O)(c2ccccc2)C1 (stereo not given)	none
CCSc1nnc(-c2cccs2)o1	none
Cc1ccc(-c2ccc(CCC(=O)O)n2Cc2ccco2)cc1	none
COC(=O)Cn1c(=NC(=O)CSC(C)=O)sc2ccccc21	DPM-DC inhibit active
CC1Cc2ccccc2N1C(=O)C1CCCN(S(=O)(=O)c2cccc3cccnc23)C1 (stereo not given)	none
COc1cc(OC)c(-c2nn3c(-c4ccncc4)nnc3s2)cc1OC	none
COc1ccccc1CN1CC(C(=O)NCc2cccnc2)CC1=O (stereo not given)	none
COc1ccc2oc(C(=O)C3CC3)c(NC(=O)CCCN3C(=O)c4ccccc4C3=O)c2c1	none
Nc1ccc2oc(-c3cccc(Br)c3)nc2c1	Autofluor 339 2 (not shown: DPM-DC inhibit)
CCN(CC)CCNc1nc2ccccc2n1C	none
O=C(CCSc1nc(-c2ccco2)cc(C(F)(F)F)n1)Nc1ccc2c(c1)OCO2	none
O=c1[nH]c2cc3c(cc2cc1C(c1nnnn1C1CCCCC1)N1CCSCC1)OCCO3 (stereo not given)	Autofluor 339 2.43
Cc1ccc(CNC(=O)c2cn(C3CCCC3)c(=O)c3c2c2ccccc2n3C)o1	Autofluor 339 2.1 (not shown: DPM-DC inhibit)
CC(=O)N(CCO)Cc1cc2cc(C)cc(C)c2[nH]c1=O	none
Cc1nn(-c2ccccc2)c2c1C1(C(=O)Nc3ccccc31)N1C(=N2)Sc2ccccc21 (stereo not given)	none
COC(=O)c1c(S(N)(=O)=O)c2ccccc2n1C	Autofluor 339 2.1 (not shown: DPM-DC inhibit)
Cc1cc2oc(=O)c3c(c2cc1OCc1nn[nH]n1)CCCC3	Autofluor 339 3.3 (not shown: DPM-DC inhibit)
N#Cc1nc(-c2ccc(OCc3ccccc3)cc2)oc1N1CCOCC1	none
Cc1ccc(S(=O)(=O)N2CCOCC(=O)NCCOCCNC(=O)COCC2)cc1	DPM-DC inhibit active
CCCc1nc2oc3c(NCc4ccccn4)ncnc3c2c2c1COC(C)(C)C2	Autofluor 339 2.66
COc1cc(OC)c(C2C(C(=O)N3CCOCC3)=C(C)NC3=C2C(=O)CC(C)(C)C3)cc1OC (stereo not given)	none
COc1cc2[nH]c3c(N4CCN(c5ccc(Cl)cc5)CC4)ncnc3c2cc1OC	Autofluor 339 2.42
O=C(CSc1ccc2nnc(-c3ccc(F)cc3)n2n1)N1CCCCC1	none
O=c1c2cc(N3CCOCC3)ccc2[nH]c(=S)n1CCCN1CCCC1	none
COc1cc(OC)cc(C(=O)N2CCN(Cc3ccccc3C(F)(F)F)CC2)c1	Spn MK inh 50
Cc1cc(O)c(NC(=O)c2ccc(Br)o2)cc1C	none
CCOC(=O)N1CCN(C(=O)CCCn2nc(C)c3sc4ccccc4c3c2=O)CC1	none
Cc1noc(C)c1CSc1nnc(-c2ccncc2)n1-c1ccc(Cl)c(Cl)c1	none
O=C(Nc1ccc2nn(-c3ccccc3)nc2c1)c1ccc2c(c1)OCO2	Autofluor 339 2.6
Cc1cccc(C)c1NC(=O)C(c1ccccc1)N1CCC2(CC1)OCCO2 (stereo not given)	none
Cc1ccccc1NC(=O)c1nc[nH]c1C(=O)NCc1ccccc1	none
Cn1nc(-c2ccc(Cl)cc2)c2cc(C(=O)NCC3CCCO3)sc21 (stereo not given)	Autofluor 339 2.14 (not shown: DPM-DC inhibit)
Cc1cccc(OCC(O)Cn2c(-n3nc(C)cc3C)nc3c2c(=O)[nH]c(=O)n3C)c1 (stereo not given)	Autofluor 339 2.9, DPM-DC inhibit active
CC(C)Cc1nc(N2CCN(C(=O)C(C)C)CC2)c(C#N)c2c1CCC2	Autofluor 339 2.14 (not shown: DPM-DC inhibit)
O=C(O)c1ccccc1NCc1ccncc1	Autofluor 339 2.01
COC(=O)c1cccc(Oc2nc(N3CCOCC3)nc(N3CCOCC3)n2)c1	none
CN(C)c1oc(-c2cccs2)nc1C#N	Autofluor 339 2.37 (not shown: DPM-DC inhibit)
CC(=O)c1cc2c(cc1NC(=O)Nc1cccc(Cl)c1)OCCO2	Autofluor 339 2.58
